Each compound was assayed on glycogen synthase kinase-3 (GSK3A per assay name; protocol says GSK3B) (assay: compounds binding glycogen synthase kinase-3 – biochemical, small-molecule microarray, 635 nm fluorescence, GSK3A, primary screen (AID 1103; also: the record names both GSK3A and GSK3B)). Conditions: fluorescence 635 nm, higher = more signal.

| SMILES | composite z-score |
| --- | --- |
| C[C@]12CCC3c4ccc(OCC5CO5)cc4CCC3C1CC[C@@H]2O (some centres not stated) | -0.309 |
| COC(=O)[C@@H]1CC[C@H](C)[C@@H](c2ccc(Br)cc2)N1C[C@@H](O)CN=[N+]=[N-] | 0.078 |
| O=C1CCCC=C1C(O)C1CCCCC1 (configuration not stated) | -0.0973 |
| CCOC(=O)[C@H](CC(C)C)NC(=O)CCC1CC(OC(=O)NCc2ccc3c(c2)OCO3)CC2(CCCC(COC(=O)NCCc3ccccc3OC)O2)O1 (some centres not stated) | 1.27 |

These compounds were tested against Epidermal growth factor receptor (Homo sapiens) (UniProt P00533) (assay: compounds binding epidermal growth factor receptor – biochemical, small-molecule microarray, 635 nm fluorescence, primary screen (AID 1104;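 also: score merges 667 nm emission intensity with spot signal to noise over triplicate slides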)). Conditions: EGFR binding, higher = more signal.
Chain of Epidermal growth factor receptor (Homo sapiens) (P00533 whole entry, looked up): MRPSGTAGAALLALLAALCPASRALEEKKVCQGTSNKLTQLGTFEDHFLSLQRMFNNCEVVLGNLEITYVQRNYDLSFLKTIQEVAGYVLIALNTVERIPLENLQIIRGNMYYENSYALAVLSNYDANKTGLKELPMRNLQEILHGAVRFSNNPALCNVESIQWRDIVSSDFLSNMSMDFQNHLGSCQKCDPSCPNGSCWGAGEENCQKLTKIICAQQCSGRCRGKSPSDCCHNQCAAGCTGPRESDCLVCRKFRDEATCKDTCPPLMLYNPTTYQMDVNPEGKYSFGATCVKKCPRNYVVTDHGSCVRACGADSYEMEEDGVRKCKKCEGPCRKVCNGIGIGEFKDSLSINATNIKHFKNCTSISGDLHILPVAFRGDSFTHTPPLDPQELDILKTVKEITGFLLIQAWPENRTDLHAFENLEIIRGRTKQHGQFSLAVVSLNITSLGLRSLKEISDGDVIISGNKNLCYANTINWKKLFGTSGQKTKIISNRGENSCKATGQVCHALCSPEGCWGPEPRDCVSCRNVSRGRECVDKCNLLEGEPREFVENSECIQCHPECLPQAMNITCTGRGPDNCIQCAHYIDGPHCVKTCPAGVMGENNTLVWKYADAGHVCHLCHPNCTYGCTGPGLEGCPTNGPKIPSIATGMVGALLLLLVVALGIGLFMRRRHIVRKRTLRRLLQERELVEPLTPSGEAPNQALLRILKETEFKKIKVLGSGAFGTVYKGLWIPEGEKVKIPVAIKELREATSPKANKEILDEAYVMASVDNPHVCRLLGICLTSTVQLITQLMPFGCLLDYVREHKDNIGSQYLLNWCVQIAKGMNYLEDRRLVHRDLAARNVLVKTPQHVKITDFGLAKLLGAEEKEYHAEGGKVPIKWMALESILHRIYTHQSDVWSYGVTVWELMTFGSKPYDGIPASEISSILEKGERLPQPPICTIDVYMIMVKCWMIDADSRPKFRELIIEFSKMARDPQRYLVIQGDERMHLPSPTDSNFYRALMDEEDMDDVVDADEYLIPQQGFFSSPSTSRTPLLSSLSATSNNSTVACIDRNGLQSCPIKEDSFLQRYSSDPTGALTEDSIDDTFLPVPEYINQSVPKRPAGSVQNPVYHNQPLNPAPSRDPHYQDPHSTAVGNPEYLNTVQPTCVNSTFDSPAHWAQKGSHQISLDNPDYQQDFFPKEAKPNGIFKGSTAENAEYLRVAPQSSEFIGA

| SMILES | composite z-score |
| --- | --- |
| COC(=O)[C@H](C)NC(=O)CCC1CC(OC(=O)NCCc2ccc(F)cc2)CC2(CCCC(COC(=O)NCC3CCCCC3)O2)O1 (some centres not stated) | 0.501 |
| COc1ccc2c(c1)O[C@@H](c1cccc(C(F)(F)F)c1)[C@H](O)C2=O | 0.349 |
| CCOC(=O)[C@H](Cc1ccccc1)NC(=O)CCC1CC(OC(=O)NCc2ccc3c(c2)OCO3)CC2(CCCC(COC(=O)NCCOc3ccccc3)O2)O1 (some centres not stated) | 0.628 |
| CC(=O)OC[C@H]1O[C@@H](ON=C(C)C)[C@H](OC(C)=O)[C@@H](OC(C)=O)[C@@H]1OC(C)=O | -0.246 |
| CCOC(=O)[C@H](Cc1ccccc1)NC(=O)CCC1CC(OC(=O)NCc2ccc3c(c2)OCO3)CC2(CCCC(COC(=O)NCCc3ccc(Cl)cc3)O2)O1 (some centres not stated) | 0.549 |
| O=C1C=C[C@@H](O)[C@@H]2[C@@H]3C(=O)N(Cc4ccccc4)C(=O)[C@@H]3CC[C@@H]12 | 0.552 |
| COC(=O)C1=C(C)N(Cc2ccccc2)C2=C3C(=O)OCC[C@@H]3[C@@](O)(C(=O)OC)C(=O)N2[C@@H]1c1ccccc1 | 0.526 |
| CCCNC(=O)OC[C@H]1O[C@H](CCON=C[C@@H](NS(=O)(=O)c2ccc(C)cc2)[C@H](C)C=CCC(=O)OC)C=C[C@@H]1Oc1ccc(OC)cc1 | -0.147 |
| CC=CC1=C(CO)[C@H](O)[C@H]2O[C@H]2[C@@H]1O | 0.148 |
| COc1ccc(O[C@H]2C=C[C@@H](C#Cc3ccccc3)O[C@@H]2CO)cc1 | 0.316 |
| COC(=O)[C@@H]1CC[C@H](C)[C@@H](c2ccc(C)cc2)N1C(=O)c1ccc(C=NOC[C@H]2O[C@H](c3ccccc3)C=C[C@@H]2Oc2ccc(OC)cc2)cc1 | 0.331 |
| CON=C1c2cc(OC)ccc2O[C@H](c2cccc(OC)c2)[C@H]1O | 0.52 |
| C[C@@H]1CC[C@H]2C(=O)OC(Cc3ccccc3)CN2[C@H]1c1ccc(Br)cc1 (some centres not stated) | 0.0012 |
| C=CCOCC1CN2[C@@H](CC[C@@H](C)[C@@H]2c2ccc(Br)cc2)C(=O)O1 (some centres not stated) | -0.014 |
| COc1ccc(COC(=O)NN=C2C[C@@H](O)[C@@H](O)[C@@H]3[C@@H]4C(=O)N(Cc5ccccc5)C(=O)[C@@H]4CC[C@@H]23)cc1 | 0.375 |
| COC(=O)[C@H](C)NC(=O)CCC1CC(OC(=O)NCCc2ccc(F)cc2)CC2(CCCC(COC(=O)NCCOc3ccccc3)O2)O1 (some centres not stated) | 0.538 |
| COC(=O)[C@H](C)NC(=O)CCC1CC(OC(=O)NCCc2ccc(F)cc2)CC2(CCCC(COC(=O)NCCc3ccccc3OC)O2)O1 (some centres not stated) | 0.484 |
| CCOC(=O)[C@H](CC(C)C)NC(=O)CCC1CC(OC(=O)NCc2ccc3c(c2)OCO3)CC2(CCCC(COC(=O)NCCC(C)C)O2)O1 (some centres not stated) | 0.0946 |
| C=C(C)C(=O)OC[C@H]1CN2[C@@H](CC[C@@H](C)[C@@H]2c2ccc(Br)cc2)C(=O)O1 | 0.135 |
| CO[C@@H]1COC(=O)[C@H](COCc2ccccc2)NC(=O)CC=C[C@@H](C)[C@H](OC)COC(=O)[C@@H](C)NC(=O)CC=C[C@H]1C | 0.378 |
| O=C1C[C@H](c2ccccc2)[C@H](c2ccc(Br)cc2)O1 | 0.127 |
| CC(CCN1CCCc2nc(C)c(C)cc21)=NO[C@H](C)c1cn([C@H](CO)Cc2ccccc2)nn1 | 0.596 |
| COC(=O)[C@@H]1CC[C@H](C)[C@@H](c2ccc(Br)cc2)N1C(=O)C(F)(F)F | 0.0496 |
| CC(CCN1CCCc2nc(C)c(C)cc21)=NOC[C@@H](O)COCc1ccco1 | 1.76 |
| C#CCCCON=C1C[C@@H](O)[C@@H](O)[C@@H]2[C@@H]3C(=O)N([C@@H](C)c4ccccc4)C(=O)[C@@H]3CC[C@@H]12 | 0.377 |
| O=C1C2=CC[C@H]3C(=O)N(Cc4ccccc4)C(=O)[C@H]3[C@H]2[C@H](O)[C@@H]2O[C@H]12 | 0.41 |
| CC(CCC(=O)OC[C@H]1O[C@H](C#Cc2ccccc2)C=C[C@@H]1Oc1ccc(C)cc1)=NOC(C)CN1CCCCc2nc(C)c(C)cc21 (some centres not stated) | -0.598 |
| CCOC(=O)NN=C1C[C@@H](O)[C@@H](O)[C@@H]2[C@@H]3C(=O)N(CC)C(=O)[C@@H]3CC[C@H]12 | 0.283 |
